Reference: PubChem BioAssay AID2314 (National Center for Advancing Translational Sciences (NCATS), 2010)
Screen size: about 300,000 compounds; about 37,000 (12%) were called active. Cut-off read from the data, not from the text of the source: active = max response mostly above about 13% (no sharp cut-off); inactive = mostly below about 14%. Only a selection was taken, and actives are over-represented in it overall.

Test: Cycloheximide Counterscreen for Small Molecule Inhibitors of Shiga Toxin; note: read at 38.3 µM for the half of the compounds with a filed dose; 0% is about no effect
Conditions: cell reporter, cycloheximide protein synthesis inhibition counterscreen; stronger effect = higher value

SMILES	max response
O=C(CCC(=O)N/N=C/c1ccc(Br)o1)N/N=C/c1ccc(Br)o1	-1.8% (inactive)
O=C(NCCS(=O)(=O)c1ccc(Br)cc1)c1ccccc1Cl	-3.1% (inactive)
O=C(Cc1ccccc1)Nc1cccc(NC(=O)c2ccccc2)c1	-0.775% (inactive)
COc1ccc(S(=O)(=O)N2CCN(C(=S)NCC3CCCO3)CC2)cc1OC (stereo not given)	-1.28% (inactive)
COc1ccccc1N(CC(=O)NC1CCCC1)C(=O)C1(C)CC(=O)N=C2C=CC(C)=CN21 (stereo not given)	-3.56% (inactive)
COc1ccc(C(=O)N2CCCC(C(=O)c3ccccc3OC)C2)cc1OC (stereo not given)	9.55% (inactive)
C=CCNC(=S)N/N=C/c1ccc(C)s1	31.5% (active)
O=C(NCc1ccco1)c1ccc(Cn2c(=O)c3sccc3n(Cc3ccc(F)cc3)c2=O)cc1	0.924% (inactive)
O=C(COC(=O)c1ccco1)NCc1ccc(Cl)cc1	4.34% (inactive)
CCn1cc(C(=O)N[C@@H](C)C(=O)NCCO)c(=O)c2cc3c(cc21)OCO3	-1.13% (inactive)
CCN(CC)CCNC(=O)CCCCCn1c(=O)[nH]c2cc(C(=O)OC)ccc2c1=O	-5.11% (inactive)
COc1ccc(/C=C/C(=O)c2ccc(NS(=O)(=O)c3ccc(C)cc3)cc2)cc1O	-1.98% (inactive)
O=C(Cc1ccc(Br)cc1)NCCN1CCOCC1	-13% (inactive)
O=C(Nc1ccc(C(=O)N2CCCCC2)cc1)c1cccc([N+](=O)[O-])c1	-4.06% (inactive)
COc1ccc(-c2cc(C(=O)NC(C(=O)O)C(C)C)c(C)o2)cc1OC (stereo not given)	28.2% (active)
COc1ccc(NC(=O)CSc2nc(C)cs2)cc1	27.7% (active)
COc1ccc(C(=O)/C=C/c2ccc(OC3CSC3)cc2)cc1	-1.52% (inactive)
CCOC(=O)C1=C(CN2CCCCCC2)NC(=O)NC1c1cccc([N+](=O)[O-])c1 (stereo not given)	-4.55% (inactive)
CC(=O)c1c(C)[nH]c(C(=O)OCC(=O)NCCC(C)C)c1C	-1.49% (inactive)
Cc1ccc(Cl)cc1NC(=O)C1CCN(S(C)(=O)=O)CC1	8.41% (inactive)

SMILES	max response
Cc1cc(O)c(C(=O)/C=C/c2c(F)c(F)c(F)c(F)c2F)c(=O)o1	35.8% (active)
CCOC(=O)C(=Cc1ccccc1OC)C(=O)OCC	2.29% (inactive)
CCN(CC(=O)NC(=O)NCc1ccccc1)Cc1nc2ccccc2c(=O)[nH]1	-2.64% (inactive)
CCCC(O)(CCC)C(=O)NN(C(=O)CCl)c1cccc(C)c1	4.6% (inactive)
COc1cc(S(=O)(=O)N2CCN=C2c2ccccc2)ccc1Cl	3.04% (inactive)
O=C(NCc1ccccn1)c1cc(Br)ccc1Cl	17.7% (inactive)
O=C(NCc1ccncc1)C1CCN(C(=O)c2cccc(Cl)c2)CC1	-4.47% (inactive)
CCOC(=O)c1cn[nH]c1NC(=S)Nc1ccccc1	67.1% (active)
COc1cccc(NC(=S)N(CCc2c(C)[nH]c3ccccc23)Cc2ccco2)c1	-1.95% (inactive)
CCCCCn1c(=O)c(C(=O)Nc2c(C)n(C)n(-c3ccccc3)c2=O)c(O)c2ccccc21	-1.67% (inactive)
Cc1cccc(N(Cc2ccccc2)C(=O)c2ccccc2F)c1	13.7% (inactive)
CCC1(C)Cc2c(sc3nc(SC)nc(N)c23)CO1 (stereo not given)	8.94% (inactive)
NS(=O)(=O)c1ccc(CNC(=O)c2cccc(Oc3ccccc3)c2)cc1	1.56% (inactive)
O=C(CP(=O)(c1ccccc1)c1ccccc1)N1CCOCC1	-5.81% (inactive)
O=C(c1cc2c(s1)CCC2)N1CCN(c2ccccc2)CC1	35.8% (active)
COc1ccc(CCNC(=O)CS(=O)(=O)Cc2nc(-c3ccc(C)cc3)oc2C)cc1OC	-4.16% (inactive)
O=C(CSc1nc2ccccc2[nH]1)N/N=C/C=C\c1ccccc1[N+](=O)[O-]	13.8% (active)
CCOc1ccc(C(=O)Nc2ccc(CN3CCOCC3)cc2)cc1Cl	6.5% (inactive)
O=C(NCCCN1CCOCC1)c1cc(-c2ccccc2F)no1	28% (active)
COc1ccc(C(=O)NCc2cn3ccccc3n2)cc1	-1.44% (inactive)

SMILES	max response
Cc1ccccc1-n1nnc2c(=O)oc3ccccc3c21	-0.308% (inactive)
Cc1ccc(NS(=O)(=O)c2ccc3c(c2)NC(=O)CO3)cc1	-9.63% (inactive)
Cc1nc2ccc(S(=O)(=O)NC(C(=O)N3CCCCCC3)C(C)C)cc2s1 (stereo not given)	-2.97% (inactive)
O=C(CN1C(=O)/C(=C\c2ccccc2F)SC1=S)Nc1nc2ccccc2s1	47.4% (active)
Cc1cccc(N(CC(=O)Nc2ccc(-c3nc4ccc(C)cc4s3)cc2)S(C)(=O)=O)c1	43% (active)
COc1ccc(Br)cc1CN(C)CC(=O)Nc1cc(Cl)cc(Cl)c1	-1.13% (inactive)
Oc1ccccc1N1CCN(C(=S)NCc2ccccc2)CC1	31.8% (active)
COC(=O)c1ccc(C23CC4(C2)[C@H](CN(Cc2cccnc2)[C@@H]4c2ccccc2)C3c2ccc(Cl)nc2)cc1 (stereo not given in full)	-2.32% (inactive)
COc1ccc(OC)c(NC(=O)c2sc3nc(C)cc(C)c3c2N)c1	1.77% (inactive)
COc1ccc(-n2nnnc2-c2nc3ccccc3s2)cc1	40.1% (active)
CCN(C(=O)CN1CCN(Cc2ccccc2)CC1)c1c(N)n(Cc2ccccc2)c(=O)[nH]c1=O	-1.94% (inactive)
Cc1nc(N2CCOCC2)nc2c1CCCC2	9.25% (inactive)
Cc1ccc(S(=O)(=O)N(Cc2cc3ccccc3[nH]c2=O)CC2CCCO2)cc1 (stereo not given)	-1.24% (inactive)
CC(C)OCCCNC(=O)c1ccc(C2SCC(=O)N2Cc2ccco2)cc1 (stereo not given)	-3.14% (inactive)
CCOC(=O)N1CCN(C(=O)c2ccccc2N(Cc2ccccc2)S(=O)(=O)c2ccc(OC)cc2)CC1	-5.35% (inactive)
Cc1cc(C)cc(NC(=O)CSCc2cnn(-c3ccccc3)c2-n2cccc2)c1	16.3% (inactive)
Cc1cccc2c1cnn2C(=O)CCC(=O)NC1CCCCC1	4.44% (inactive)
Cc1nc2nc[nH]n2c(=O)c1C/C=C/c1ccccc1	10.1% (inactive)
C=CCC1(C#N)C(=S)NC(C)=C(C(=O)OCC)C1c1ccccc1 (stereo not given)	-1.77% (inactive)
O=C(NCCOCc1ccc(Cl)cc1)c1ncn[nH]1	-5.7% (inactive)
